Measured values from PubChem BioAssay AID1863 (Southern Research Specialized Biocontainment Screening …, 2009).
Among all 300,000 compounds or so, about 480 (0.16%) were called active.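 How the source made its calls: active means inhibition over 29.93%, a cutoff 3 SD above the screen mean, later confirmed by dose response; inconclusive means inhibition over 29.93% but no dose response follow-up; inactive means inhibition at most 29.93% or unconfirmed.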 Not all results are given here. Potency and affinity values are given separately.

Experiment: PhoP-dependent GFP reporter repression – Salmonella Typhimurium, primary screen (AID 1863);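 further: 0% = low Mg2+ inducing control and 100% = high Mg2+ repressing control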
Conditions: S. Typhimurium PhoP-regulated promoter GFP reporter, 4 h; at 50 µM; hits give high values

inhibition, inactive:
O=C(Nc1nc(-c2ccccn2)cs1)c1ccc(Br)s1 8.88%, O=C(Nc1nc(-c2cccs2)cs1)c1ccc(Cl)s1 7.37%, CCOC(=O)c1c(C)[nH]c(C(=O)COC(=O)CNC(=O)c2ccccc2Cl)c1C -9.12%, Cc1occc1C(=O)NC(C)C(C)(C)C (centres undefined) 0.78%, Cc1ccccc1CSCCC(=O)NCCC1=CCCCC1 6.03%, Cn1nc(-c2ccc(Cl)cc2)nc2c(=O)n(C)c(=O)nc1-2 20.5%, Cn1c(=O)c(-c2ccccc2)nc2ccccc21 -3.46%, COc1ccccc1NCC(O)Cn1c2ccccc2c2ccccc21 (centres undefined) -3.61%, COc1ccc(CCNCC(O)Cn2c3ccccc3c3ccccc32)cc1OC (centres undefined) -4.43%, COc1ccc(NC(=O)C2=NN(C3CCS(=O)(=O)C3)C(=O)CC2)cn1 (centres undefined) 3.89%, O=C(CSc1oc(-c2cccs2)nc1S(=O)(=O)c1ccc(F)cc1)NCC1CCCO1 (centres undefined) -4.95%, CSC[C@H](NC(=O)Cc1c(C)c2cc3c(C)c(C)oc3cc2oc1=O)C(=O)N[C@@H](Cc1ccccc1)C(=O)O 5.06%, Cc1ccc(C(=O)CC(=O)c2ccccc2)cc1 6.5%, Cc1ccc(C(=O)Nc2ccccc2Sc2ccccc2)cc1 -6.94%, COc1cccc(NC(=O)CCC2CCN(C(=O)c3sccc3C)CC2)c1 -6.68%, O=C(CCNC(=O)c1ccc([N+](=O)[O-])cc1)NCCc1ccc(Cl)cc1 8.36%, COCCCn1c(=O)c2sccc2n2c(CCCC(=O)N(C)Cc3ccco3)nnc12 -1.76%, Cn1ccnc1SCC(=O)NC1CC1 6.54%, Cc1cc(Nc2cccc(F)c2)nc(NCc2ccccc2)n1 4.66%, Cc1cc(Nc2ccccc2)nc(NCc2ccccc2)n1 19.9%, Cc1[nH]c(=O)[nH]c(=O)c1S(=O)(=O)Nc1ccc(Cl)c([N+](=O)[O-])c1 5.49%, O=S1(=O)NC(=NCCc2ccccn2)c2ccccc21 10.3%, O=Cc1ccc2ccc3cccnc3c2n1 -0.13%, CCOC(=O)c1ccc2c(c1)NC(=O)C(N1CCN(c3ccc(OC)cc3)CC1)S2 (centres undefined) 8.89%, COc1ccc(N(C(=O)c2ccncc2)S(=O)(=O)c2cccs2)cc1 8.99%, Cc1ccccc1-n1c(SCC(=O)c2cc(C)n(C)c2C)nnc1-c1ccncc1 -15.5%, O=C(N/N=C/c1ccc[nH]1)c1cccc([N+](=O)[O-])c1 2.02%, O=C(N/N=C/c1ccc[nH]1)c1ccc([N+](=O)[O-])cc1 5.92%, Cn1c(CCCOc2ccc(Cl)cc2Cl)nnc1SCC(=O)Nc1ccc(F)c(Cl)c1 -2.33%, CCC(=O)c1ccc(OCC(=O)OCC(=O)c2cc(C)n(CC3CCCO3)c2C)cc1 (centres undefined) -5.94%, CCOC(=O)N1CCN(S(=O)(=O)c2ccc(C(=O)N(CCN(C)C)c3nc4ccc(Cl)cc4s3)cc2)CC1 14%, CCOc1c(Cl)cc(CNCc2ccncc2)cc1OC 2.05%, O=C(Nc1ncccc1O)C1CCN(S(=O)(=O)c2ccc3ccccc3c2)CC1 -9.16%, CCCCn1c2c(c(=N)c3c1CCC3)CCC2 -14.8%, CCCCCn1c2c(c(=N)c3ccccc31)CCC2 12.1%, CCCCCCCn1c2c(c(=N)c3c1CCC3)CCCC2 5.7%, CCOC(=O)Cn1c2c(c(=N)c3ccccc31)CCC2 3.57%, CCCn1c2c(c(=N)c3c1CCC3)CCCC2 -0.71%, CCCCCCn1c2c(c(=N)c3c1CCC3)CCC2 12.9%, CCn1c2c(c(=N)c3c1CCC3)CCCC2 -3.7%, CCn1c2c(c(=N)c3c1CCC3)CCC2 -5.05%, CCOn1c(SCC)nc2ccccc2c1=O 5.58%, CC(C)c1ccc(NC(=O)CCCN2C(=S)NC(C)(C)CC2C)cc1 (centres undefined) 3.65%, COC(=O)c1ccc(NC(=O)CN2CCN(c3ccccc3C)CC2)cc1 -8.21%, O=C(Nc1ccccc1)c1cc(S(=O)(=O)NCc2ccncc2)ccc1Cl -1.47%, CCc1c(C(=O)NNC(=S)NCC2CCCO2)csc1C (centres undefined) 8.11%, COc1ccc(OC)c(-c2csc(NC(=O)c3ccccc3F)n2)c1 -4.14%, Cc1cc(C)c2cc(C=O)c(Cl)nc2c1 3.78%, CCOC(=O)CN1CC23C=CC(O2)C(C(=O)NCc2ccc(C)cc2)C3C1=O (centres undefined) 10.7%, CC(C)CCNC(=O)C12CN(Cc3ccccc3)CC1C(c1ccc([N+](=O)[O-])cc1)=NO2 (centres undefined) 16.1%, COc1ccc(/C=C2\SC(=S)N(C(C)C(=O)NC3C=CS(=O)(=O)C3)C2=O)cc1 (centres undefined) -13.9%, CC(C(=O)N(C)C1CCS(=O)(=O)C1)N1C(=O)/C(=C/c2ccc(F)cc2)SC1=S (centres undefined) 3.59%, CC(C(=O)NC1C=CS(=O)(=O)C1)N1C(=O)/C(=C\c2ccccc2)SC1=S (centres undefined) -3.24%, CC(C(=O)NC1C=CS(=O)(=O)C1)N1C(=O)/C(=C/c2cccc(Cl)c2)SC1=S (centres undefined) 27.8%, Cc1nn(C)c(C(=O)N/N=C/c2cccc(Oc3ccccc3)c2)c1Br 8.95%, COc1ccc(CC(=O)N2CC3(C)CC2CC(C)(C)C3)cc1 (centres undefined) 1.16%, COc1ccc(F)c(CN2CCCC(CNS(=O)(=O)c3cccc4cccnc34)C2)c1 (centres undefined) -5.85%, CCCCCCCCCCCCCCCCn1cc[n+](C)c1 22.9%, CCCCCCn1ccc(=N)cc1 -2.46%, CCCC(=O)c1ccc(N2CCN(C(=O)OCC)CC2)c(F)c1 1.25%, O=C(N/N=C\c1ccc(-c2ccccc2[N+](=O)[O-])o1)C1COc2ccccc2O1 (centres undefined) 6.06%, Cc1cc([N+](=O)[O-])cc(/C=N\NC(=O)C2COc3ccccc3O2)c1O (centres undefined) -5.46%, O=C(N/N=C\c1ccc(O)c([N+](=O)[O-])c1)C1COc2ccccc2O1 (centres undefined) -12.2%, COc1cc(/C=N\NC(=O)C2COc3ccccc3O2)cc(OC)c1O (centres undefined) -4.27%, CC(C)[C@H](NC(=O)OCc1ccccc1)C(=O)OCC(=O)NC1(C#N)CCCC1 10.7%, CC1CCC/C(=N\NC(=O)Nc2ccccc2)C1 (centres undefined) 2.46%, COc1ccc2cc(C(=O)C3CCCN(C(=O)c4cnn(C(C)C)c4)C3)ccc2c1 (centres undefined) 2.9%, CN(CC(=O)Nc1ccc(F)cc1)C(=O)c1cccc(S(=O)(=O)N2CCN(c3ccccc3)CC2)c1 -1.79%, CC(C)(C)CN1CCN(CCCc2ccccc2)C(CCO)C1 (centres undefined) -4.44%, CCc1cc(CNC(=O)CC2C(=O)NCCN2Cc2c(F)cccc2Cl)on1 (centres undefined) -1.45%, Oc1ccc(/C=N/NC(=S)Nc2cccnc2)c(O)c1O 8.35%, Oc1ccc(/C=N/NC(=S)Nc2cccnc2)c(O)c1 29.1%, CCn1c(CNC(=O)C2CCCCC2)cc2cc(C)ccc21 -0.55%, COc1ccc(C(=O)C2CCCN(C(=O)C3CCOCC3)C2)c(C)c1 (centres undefined) 4.46%, CCCCCc1ccc(OCCCC[n+]2ccccc2)c(CCCCC)c1 3.64%, C[n+]1cn(Cc2cc(Cl)ccc2OC(F)F)c2ccccc21 -3.69%, CCCCCc1ccc(OCCCC[n+]2cccc(C)c2)c(CCCCC)c1 3.26%, CCCCCc1ccc(OCCCC[n+]2ccc(C)cc2)c(CCCCC)c1 15.8%, O=C1CC(C(=O)Nc2ccccc2)N=C(N2CCCCC2)N1 (centres undefined) 0.85%, OCC[C@H]1C[C@@H](O)[C@H](O)[C@]2(CCCCO2)O1 -4.87%, O=C(Cn1cc(SCc2cccc(Cl)c2)c2ccccc21)N1CCOCC1 -8.83%, CC(C)c1ccc(C2NC(=S)NC3=C2C(=O)CCC3)cc1 (centres undefined) 1.24%, CCOC(=O)/C=c1\s/c(=C\c2ccc(C(F)(F)F)cc2)c(=O)n1CC(=O)NCc1ccco1 -2.01%, S=C(NC1CC2CCC1C2)N1CCN(c2cccc(Cl)c2)CC1 (centres undefined) -2.31%, CCn1cc(C(=O)O)c(=O)c2cnc(N3CCN(C(=S)Nc4ccccc4C(F)(F)F)CC3)nc21 3.15%, Cc1c(-n2cc(C(=O)O)c(=O)c3cc(F)c(N4CCCC(O)C4)c(F)c32)c(=O)n(-c2ccccc2)n1C (centres undefined) 2.04%, CCOC(=O)c1cn(-c2nc(-c3ccc(Cl)cc3)cs2)c2c(F)c(N3CC(C)OC(C)C3)c(F)cc2c1=O (centres undefined) 10.3%, COC(=O)CC1C(=O)NCCN1C(=S)Nc1ccc(F)cc1 (centres undefined) 0.13%, O=S(=O)(c1ccc(F)c(F)c1F)N1CCN(C(=S)NC2CC3CCC2C3)CC1 (centres undefined) -4.07%, CCn1cc(C(=O)O)c(=O)c2cnc(N3CCN(C(=S)Nc4ccc(F)cc4)CC3)nc21 -3.34%, Cn1c(SCC2CCCCC2)nnc1-c1ccncc1 7.51%, CC(NC(=O)c1cc2cc(F)ccc2[nH]1)c1ccccc1 (centres undefined) 5.36%, COc1ccc(Cl)cc1NC(=O)C/C(C)=N/NC(=O)COc1ccc(C)cc1 4.2%, Cc1ccc(C(=O)OC(C)C(=O)NC2CCCCC2C)cc1S(=O)(=O)N1CCOCC1 (centres undefined) -5.67%
